The results in this text go back to PubChem BioAssay AID1490 (National Center for Advancing Translational Sciences (NCATS), 2009).

Values joined by “and” are separate entries in the source; they are usually repeats but may differ in a detail not shown here. Identical values can stand only once. In all, about 310,000 compounds went through this assay and about 11,000 (3.5%) were called active. Not shown: some 4% with an inconclusive outcome. Calls come from the whole dose curve; as a rule, active = well fitted inhibition curve with a large enough effect; inconclusive = small, poorly fitted or top-dose-only effect, or another doubt; inactive = no such curve, though single readings can be large or run the other way. The sample as a whole holds a higher share of actives than the screen did.
Potency is the fitted concentration of half-maximal effect.

The target in the assay is 4'-phosphopantetheinyl transferase ffp (Bacillus subtilis) (UniProt Q9F4F7). Nature of the assay: qHTS Assay for Inhibitors of Bacillus subtilis Sfp phosphopantetheinyl transferase (PPTase).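 For largest response in the series, negative = inhibition: 0% = enzyme reaction without inhibitor and -100% = no enzyme wells.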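 Note: the enzyme is Sfp with the accession as filed and its product quenches rhodamine fluorescence.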 Conditions: Biochemical Sfp PPTase activity. The source says:
Assay Submitter: Michael Burkart, University of California, San Diego
Screening Center PI: Austin, C.P.
Screening Center: NIH Chemical Genomics Center [NCGC]
The covalent attachment of a phosphopantetheinyl (4'-PP) arm to a variety of synthases and other proteins is a key posttranslational protein modification. The 4'-PP is installed on the proteins post-translationally from coenzyme A (CoA) on a conserved serine residue by action of phosphopantetheinyl transferase (PPTase) enzymes. Phosphopantetheinylation is essential for synthase activity, and removal of the PPTase gene precludes natural product synthesis in microorganisms, or in the case of fatty acid biosynthesis, renders the organism unviable. PPTase enzymes belong to a distinct structural superfamily. Within bacteria, these enzymes are grouped into two classes based upon primary structure, the AcpS-Type and Sfp-Type PPTases.
Sfp-type PPTases, corresponding to an activator of surfactin production in Bacillus subtilis, are responsible for modifying type I polyketide and nonribosomal peptide synthases of prokaryotes. Sfp-type PPTases are responsible for the activation of a variety of pathogen-associated virulence factors. Among these compounds are toxins such as mycolactone from Mycobacterium ulcerans, siderophores such as vibriobactin from Vibrio cholerae or mycobactin from Mycobacterium tuberculosis, as well as the mycolic acids which form the waxy cell wall of Mycobacteria. The biosyntheses of these natural products are considered attractive targets for drug design.
In search of small molecule Sfp-PPTase inhibitors, a fluorescence quenching assay was developed for detection of Bacillus subtilis Sfp-PPTase enzymatic activity in a miniaturized high-throughput format. The consensus ybbr acceptor peptide […] was N-terminally labeled with Black Hole Quencher-2 (BHQ-2) and used in combination with rhodamine-labeled coenzyme A as a co-substrate.
Inhibition of Sfp-PPTase was detected by recording the fluorescence intensity change over a 30-minute reaction period at a 525 nm excitation and 598 nm emission. Reagents were supplied by Michael Burkart and Timothy Foley, University of California at San Diego.
This BioAssay deposition is for validation of the developed Sfp-PPtase assay.
Assay Buffer: 50 mM Hepes-Na pH 7.6, 10 mM MgCl2, 0.01% Nonidet P-40, and 0.01% BSA.
3 uL of Sfp-PPTase enzyme (final concentration 15 nM) and 1 uL of substrate mixture (final concentration for rhodamine-CoA and BHQ-2-YbbR 5 uM and 12.5 uM, respectively) dispensed in columns 1, 2, 5 - 48. Columns 1 and 2 used to generate neutral control (uninhibited reaction)
Three uL of reagents, consisting of buffer (in columns 3 and 4 as negative control) and Sfp-PPTase (in columns 1, 2, 5 - 48) were dispensed into 1,536-well Greiner black solid bottom plate. Compounds (23 nL) were transferred via Kalypsys pintool equipped with 1,536-pin array. The plate was incubated for 15 min at room temperature, followed by the addition of 1 uL substrate to start the reaction. The plate was then centrifuged at 1000 rpm for 15 seconds, and the fluorescence intensity recorded on a ViewLux High-throughput CCD imager (Perkin-Elmer) using standard BODIPY optics (525 nm excitation and 598 nm emission). The plate was then incubated for 30 minutes, and a second read on the ViewLux was performed. The fluorescence intensity difference over the 30-minute period was used to calculate the respective reaction rate for each well.
Background: In qHTS, concentration-response curves come from the screen itself.
For `Cc1cc(C=C2C(=O)NC(=O)NC2=O)c(C)n1-c1ccncc1`, the Potency is 56.2 µM (active).
With `C[C@@H]1C[C@H]2CC[C@H](O2)[C@H](C)C(=O)O[C@@H](C)C[C@@H]2CC[C@@H](O2)[C@@H](C)C(=O)O[C@H](C)C[C@H]2CC[C@H](O2)[C@H](C)C(=O)O[C@@H](C)C[C@@H]2CC[C@@H](O2)[C@@H](C)C(=O)O1`, the largest response in the series, negative = inhibition is 6.1% (inactive).
On the same count and under the same terms, with `O=Cc1cn(Cc2ccc(F)cc2Cl)c2ccccc12` the figure was 0.0934% (inactive).
Turning to `O=c1[nH]c(O)c(C=Nc2cc(F)cc(F)c2)c(=O)[nH]1`, the largest response in the series, negative = inhibition was -4.22% (inactive).
Turning to `O=C1CCc2cccc3c2N1CC3`, the largest response in the series, negative = inhibition is -2.12% (inactive).
Take `C/C(=C\C=C/[C@@H](C)C(=O)O)[C@H]1CN[C@H](C(=O)O)[C@@H]1CC(=O)O`: the Potency was 63.1 µM (active).
Regarding `O=C(OCC1O[C@@H](OC(=O)c2cc(O)c(O)c(O)c2)[C@@H](OC(=O)c2cc(O)c(O)c(O)c2)[C@@H](OC(=O)c2cc(O)c(O)c(O)c2)[C@@H]1OC(=O)c1cc(O)c(O)c(O)c1)c1cc(O)c(O)c(O)c1` (some centres not stated), the Potency was 25.1 µM (active).
On to `CC1=CC(=O)C2=C(C)C[C@H](O)[C@H]3[C@H](C)C(=O)O[C@@H]3C12` (some centres not stated), for which the largest response in the series, negative = inhibition was 33% (inactive).
The same measure, in the same setting: to `COc1cc(C(=S)N2CCOCC2)ccc1O` belongs 14.2% (inactive).
As to `CCCN(C/C=C/I)C1CCc2ccc(O)cc2C1` (configuration not stated), the largest response in the series, negative = inhibition was -26.2% (inactive).
On to `CN1CCN(C(=O)O[C@@H]2c3nccnc3C(=O)N2c2ccc(Cl)cn2)CC1`, for which the largest response in the series, negative = inhibition is -8.07% (inactive).
Take `COC(=O)N(c1ccc(OC)cc1)P1(=S)OCCC(C)O1` (configuration not stated): the Potency is 12.6 µM (active).
As for `CN(C)CC1Oc2ccccc2OC1(O)c1ccccc1` (configuration not stated), the Potency is 39.8 µM (active).
Consider `COc1cc2c(cc1OC)[C@@H]1C(=O)c3ccc(O)c(CC=C(C)C)c3OC1CO2` (some centres not stated), for which the largest response in the series, negative = inhibition is 0.512% (inactive).
For the compound `CC[N+]1(CCOC(=O)C(O)(c2ccccc2)c2ccccc2)CCCCC1`, the largest response in the series, negative = inhibition was 12% (inactive).
Same read-out and setting: with `C=CCN1C(=O)C2(C(C(=O)OCC)=C(N)Oc3c2c(=O)oc2ccccc32)c2ccccc21` (configuration not stated) the figure was -13.3% (inactive).
For the compound `CCc1nnc(NS(=O)(=O)c2ccc(N=Cc3c(O)n(-c4ccccc4)c(=O)[nH]c3=O)cc2)s1`, the largest response in the series, negative = inhibition is -8.17% (inactive).
As to `O=C1N=c2ccccc2=C/C1=C\c1c(O)[nH]c(=S)[nH]c1=O`, the Potency is 25.1 µM (active).
As to `COP(=O)(NS(=O)(=O)c1ccccc1)OC`, the largest response in the series, negative = inhibition was 17.4% (inactive).
On the same count and under the same terms, with `CN1[C@@H]2CC[C@H]1CC(OC(=O)c1cc(Cl)cc(Cl)c1)C2` (some centres not stated) the figure was 10.2% (inactive).
For the compound `c1ccc2c(c1)[I+]c1ccccc1-2`, the largest response in the series, negative = inhibition was -15.8% (inactive) and 9.27% (inactive).
With `Cc1c(C(=O)O)cccc1-n1c(C)cc(/C=C2\C(=O)NC(=O)N(c3ccc4c(c3)OCO4)C2=O)c1C`, the largest response in the series, negative = inhibition was -16.8% (inactive).
On to `CN(C)[C@@H]1C(=O)C(C(N)=O)=C(O)[C@@]2(O)C(=O)C3=C(O)c4c(O)cccc4[C@@](C)(O)C3CC12` (some centres not stated), for which the largest response in the series, negative = inhibition is -6.86% (inactive).
Same read-out and setting: to `Cc1ccc(C2CN(C)CC2C(=O)c2ccc(F)cc2)cc1` (configuration not stated) belongs 15% (inactive); to `c1csc(CN2CCCC3(CCNCC3)C2)n1`, 3.74% (inactive).
Take `CC(C)Oc1cccc(C(=O)C2CCCN(C3CCOCC3)C2)c1` (configuration not stated): the largest response in the series, negative = inhibition was 17.1% (inactive).
For `CNC(=O)Nc1ccc(C(O)(C(=O)OC)C(F)(F)F)cc1` (configuration not stated), the largest response in the series, negative = inhibition was 6.69% (inactive).
